Laboratory results as given in PubChem BioAssay AID1159580 (chemical genetic matrix, 2015).
Several values for one entry are separate records, joined by “and”; a condition that tells them apart may be missing. Identical values can stand only once. Hit rate of the full screen: of about 5,500 compounds, about 2,000 (36%) were called active. Inconclusive results (about 18%) are left out. Cut-off read from the data, not from the text of the source: active = normalized growth mostly below about 0.91 (no sharp cut-off); inconclusive = no clear call, values can overlap the other calls; inactive = mostly above about 0.92. The list shows a part of the results.

Assay: chemical genetic growth profiling, strain panel (AID 1159580);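 note: tested at 20 µM; growth read once vehicle control cultures reached saturation at 30 °C; 1 = growth at the plate median or of vehicle wells; lower values mean less growth of the strain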
Conditions: S. cerevisiae deletion strains, growth OD

Measured: normalized growth

O=C(O)/C=C/c1ccc(O)c(O)c1
inactive: locus YAL021C, strain ccr4, hits give low values 0.981 | locus YAL026C, strain drs2, hits give low values 1 | locus YAL030W, strain snc1, hits give low values 1 | locus YAL040C, strain CLN3, hits give low values 1.02 | locus YBL061C, strain skt5, hits give low values 0.996 | locus YBR009C, strain hhf1, hits give low values 0.995 | locus YBR021W, strain FUR4, hits give low values 1.01 | locus YBR023C, strain chs3, hits give low values 1 | locus YBR171W, strain sec66, hits give low values 1 | locus YBR229C, strain ROT2, hits give low values 1.01 | locus YBR231C, strain swc5, hits give low values 1 | locus YBR279W, strain paf1, hits give low values 0.995 | locus YCL011C, strain gbp2, hits give low values 1.01 | locus YCL016C, strain dcc1, hits give low values 1 | locus YCL029C, strain bik1, hits give low values 1.01 | locus YCL061C, strain MRC1 (second series), hits give low values 1.01 | locus YCL061C, strain MRC1, hits give low values 1 | locus YCL069W, strain vba3, hits give low values 1 | locus YCR088W, strain abp1, hits give low values 1 | locus YDL005C, strain med2, hits give low values 1 | locus YDL035C, strain GPR1, hits give low values 1.02 | locus YDL040C, strain nat1, hits give low values 1 | locus YDL074C, strain BRE1, hits give low values 1.05 | locus YDL101C, strain DUN1, hits give low values 1.01 | locus YDL134C, strain PPH21, hits give low values 1 | locus YDL185W, strain tfp1, hits give low values 1 | locus YDL192W, strain arf1, hits give low values 1 | locus YDR001C, strain nth1, hits give low values 1 | locus YDR069C, strain doa4, hits give low values 1.01 | locus YDR101C, strain arx1, hits give low values 1 | locus YDR137W, strain rgp1, hits give low values 0.998 | locus YDR150W, strain NUM1, hits give low values 1.01 | locus YDR159W, strain sac3, hits give low values 1 | locus YDR162C, strain NBP2, hits give low values 1 | locus YDR195W, strain ref2 0.977 | locus YDR297W, strain sur2, hits give low values 1.01 | locus YDR318W, strain mcm21, hits give low values 1 | locus YDR334W, strain swr1, hits give low values 0.993 | locus YDR335W, strain msn5, hits give low values 0.99 | locus YDR388W, hits give low values 1.01 | locus YDR392W, strain spt3, hits give low values 1.03 | locus YDR502C, strain sam2, hits give low values 0.996 | locus YEL003W, strain gim4, hits give low values 1.01 | locus YEL037C, strain rad23, hits give low values 0.991 | locus YEL061C, strain CIN8 (second series), hits give low values 1 | locus YEL061C, strain CIN8, hits give low values 1.01 | locus YER002W, strain NOP16, hits give low values 1.02 | locus YER015W, strain faa2, hits give low values 1 | locus YER016W, strain bim1, hits give low values 1.01 | locus YER110C, hits give low values 1.02 | locus YER111C, strain swi4, hits give low values 0.981 | locus YER155C, strain BEM2 (second series), hits give low values 1.03 | locus YER155C, strain BEM2, hits give low values 1 | locus YER167W, strain BCK2, hits give low values 1.02 | locus YFR010W, strain ubp6, hits give low values 1 | locus YGL078C, strain dbp3, hits give low values 0.997 | locus YGL086W, strain mad1, hits give low values 1.03 | locus YGL167C, strain pmr1, hits give low values 1 | locus YGL173C, strain kem1, hits give low values 1 | locus YGL227W, strain vid30, hits give low values 1.01 | locus YGL240W, strain doc1, hits give low values 1 | locus YGL248W, strain PDE1, hits give low values 0.999 | locus YGL253W, strain hxk2, hits give low values 1 | locus YGR078C, strain PAC10, hits give low values 1 | locus YGR135W, strain pre9, hits give low values 1.01 | locus YGR229C, strain SMI1, hits give low values 1.01 and 1.04 | locus YGR252W, strain gcn5, hits give low values 0.981 | locus YHR013C, strain ard1, hits give low values 0.993 | locus YHR027C, strain rpn1, hits give low values 0.992 | locus YHR030C, strain SLT2, hits give low values 1.01 | locus YHR079C, strain IRE1 (second series), hits give low values 1.03 | locus YHR079C, strain IRE1, hits give low values 0.993 | locus YHR094C, strain hxt1, hits give low values 1.01 | locus YHR129C, strain ARP1, hits give low values 1.02 | locus YHR142W, strain chs7, hits give low values 1.01 | locus YHR200W, strain rpn10, hits give low values 1.03 | locus YIL066C, strain RNR3, hits give low values 1.01 | locus YIL073C, strain SPO22, hits give low values 1.04 | locus YIL125W, strain kgd1, hits give low values 1.01 | locus YIR030C, strain dcg1, hits give low values 1 | locus YJL092W, strain hpr5, hits give low values 1 | locus YJL095W, strain BCK1 (second series), hits give low values 0.994 | locus YJL095W, strain BCK1, hits give low values 0.996 and 1.01 | locus YJL115W, strain asf1, hits give low values 0.991 | locus YJL129C, strain trk1, hits give low values 1 | locus YJL134W, strain LCB3, hits give low values 1.01 | locus YJL154C, strain vps35, hits give low values 0.999 | locus YJL164C, strain tpk1, hits give low values 1.01 | locus YJL166W, strain qcr8, hits give low values 1 | locus YJL168C, strain set2, hits give low values 1 | locus YJL187C, strain SWE1 (second series), hits give low values 1 | locus YJL187C, strain SWE1, hits give low values 0.998
